# Assay results: PubChem BioAssay (NCI)
# This is part of a sample that, as a whole, favours compounds with a hit. Of some 83,000 tested, about 20% had one in any assay.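 Testing used 96-well plates and a 48-hour single-concentration exposure. Example: -40 means 40% of the starting cells died.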 A number with no mark means an inactive call. Activity calls are given as the source filed them. The calls were made as follows: active = growth percent below 10; inactive = the rest.
# Assays:
# Experiment in all cases: NCI-60 one-dose screen, 48 h (100 = growth as untreated, 0 = no growth, -100 = all killed)
# Conditions in all cases: 10 µM unless noted
# HT29 colon = system: HT29 colon
# SNB-75 CNS = system: SNB-75 CNS
# SNB-19 CNS = system: SNB-19 CNS
# U251 CNS = system: U251 CNS
# PC-3 prostate = system: PC-3 prostate
# SK-MEL-5 melanoma = system: SK-MEL-5 melanoma
# UACC-62 melanoma = system: UACC-62 melanoma
# LOX IMVI melanoma = system: LOX IMVI melanoma
# SK-MEL-28 melanoma = system: SK-MEL-28 melanoma
SMILES,growth (HT29 colon),growth (SNB-75 CNS),growth (SNB-19 CNS),growth (U251 CNS),growth (PC-3 prostate),growth (SK-MEL-5 melanoma),growth (UACC-62 melanoma),growth (LOX IMVI melanoma),growth (SK-MEL-28 melanoma)
CO[C@H]1CC[C@@]2(C)C(=CC[C@H]3[C@@H]4C[C@H](O)C[C@@]4(C)CC[C@@H]32)C1,69%,32.8%,55.3%,38.6%,68.3%,30.9%,42.6%,48.7%,68.5%
Nc1nc(N)c2c(n1)NC(c1ccc(F)cc1)C1CCc3ccccc3C1=N2 (centres undefined),27.9%,63.1%,70.7%,41.8%,,1.07% (active),47.5%,52.8%,93.4%
CCN(CC)CC(C)Nc1ccc(C)c2sc3ccccc3c(=O)c12 (centres undefined),26.8%,40.3%,53.8%,37.4%,47.6%,-68.1% (active),3.87% (active),23.3%,38.9%
C=C1C(=O)O[C@H]2[C@H]1CC/C(COC(=O)NCc1ccc(Cn3c(=O)sn(-c4ccc(Cl)cc4)c3=O)cc1)=C\CC[C@@]1(C)O[C@@H]21,37.8%,79.7%,91.9%,90.2%,76.2%,97.6%,76.5%,58.4%,101%
CC(C)CCSc1nc(N)nc2nc[nH]c12,114%,101%,93.3%,100%,93.7%,93.2%,82.3%,86.8%,121%
O=C1/C(=C/c2cccc(OCc3ccccc3)c2)Oc2cc(OCCN3CCCCC3)ccc21,21%,76%,83.9%,61.1%,47.1%,78.6%,77.8%,32.1%,76.6%
COc1cc(OC)cc(C(=O)Nc2cc(-c3cccnc3)nc(NCCCN3CCOCC3)n2)c1,85.2%,109%,98.7%,90.6%,85.4%,68.3%,97.6%,88.1%,101%
CCOC(=O)c1sc2nc(-c3cc(OC)c(OC)c(OC)c3)nc(N3CCOCC3)c2c1C,40.6%,56.2%,53.2%,36.2%,14.2%,2.9% (active),15.7%,45.1%,42.2%
O=[N+]([O-])c1cc(CCl)ccc1OCCBr,96.7%,86.6%,107%,101%,98.1%,98.6%,96.8%,95%,110%
CC1(C)CC[C@]2(C(N)=O)CC[C@]3(C)C(=CC[C@@H]4[C@@]5(C)C/C(=C/c6cccnc6)C(=O)C(C)(C)[C@@H]5CC[C@]43C)[C@@H]2C1,-35.6% [100 µM] (active),-17.6% [100 µM] (active),-90.1% [100 µM] (active),-83.2% [100 µM] (active),-19.6% [100 µM] (active),-100% [100 µM] (active),-70.5% [100 µM] (active),-74.1% [100 µM] (active),-59.7% [100 µM] (active)
CC[C@]1(O)CC2CN(CCc3c([nH]c4ccccc34)[C@@](C(=O)OC)(c3cc4c(cc3OC)N(C=O)[C@H]3[C@@](O)(C(=O)OC)[C@H](OC(C)=O)[C@]5(CC)C=CCN6CC[C@]43[C@@H]65)C2)C1 (some centres undefined),4.12% (active),38.7%,43.8%,8.14% (active),35.1%,-38% (active),35.6%,26%,61%
c1ccc2c(c1)CN(CCCN1CCOCC1)C2,107%,89.7%,96.1%,97.8%,96.4%,99.1%,96.7%,107%,105%
O=C(NCc1ccccc1)C(Cl)Cl,99.2%,102%,96.7%,99.4%,101%,101%,93.1%,101%,96.1%
Nc1cc(N)c(N=Nc2ccc(S(=O)(=O)O)cc2)cc1N=Nc1ccc(-c2ccc(N=Nc3ccc(O)c(C(=O)O)c3)cc2)cc1,103%,98.9%,95.6%,101%,98.2%,101%,94.6%,100%,106%
O=C(Nc1cccc2cccnc12)c1cc(C(=O)c2ccc(Cl)cc2)n2ccc(-c3ccncc3)cc12,100%,86.6%,104%,103%,95.3%,97.2%,104%,101%,98.2%
